# Shown are actives, neighbours in structure and some others; about 1.6% of the full set was active somewhere.
# KCNQ2 enhance – potentiators of rat KCNQ2 potassium channel; O88943; CHO-K1 KCNQ2, FluxOR thallium flux fluorescence; stronger effect = higher value; B-score at 10 µM; 310,000 tested, 0.54% active; AID 2239;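 active = fluorescence ratio B-score at least 3 SD of library B-scores, with initial fluorescence B-score within 3 of them, cut at about 5.3 in these data; same plate scores as AID 2156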;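 note: B-score of peak minus minimum over baseline fluorescence ratio after K+ and Tl+ stimulus; positive B-score means potentiation of KCNQ2 with more thallium influx and brighter signal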
# Target sequence (O88943 whole entry, looked up): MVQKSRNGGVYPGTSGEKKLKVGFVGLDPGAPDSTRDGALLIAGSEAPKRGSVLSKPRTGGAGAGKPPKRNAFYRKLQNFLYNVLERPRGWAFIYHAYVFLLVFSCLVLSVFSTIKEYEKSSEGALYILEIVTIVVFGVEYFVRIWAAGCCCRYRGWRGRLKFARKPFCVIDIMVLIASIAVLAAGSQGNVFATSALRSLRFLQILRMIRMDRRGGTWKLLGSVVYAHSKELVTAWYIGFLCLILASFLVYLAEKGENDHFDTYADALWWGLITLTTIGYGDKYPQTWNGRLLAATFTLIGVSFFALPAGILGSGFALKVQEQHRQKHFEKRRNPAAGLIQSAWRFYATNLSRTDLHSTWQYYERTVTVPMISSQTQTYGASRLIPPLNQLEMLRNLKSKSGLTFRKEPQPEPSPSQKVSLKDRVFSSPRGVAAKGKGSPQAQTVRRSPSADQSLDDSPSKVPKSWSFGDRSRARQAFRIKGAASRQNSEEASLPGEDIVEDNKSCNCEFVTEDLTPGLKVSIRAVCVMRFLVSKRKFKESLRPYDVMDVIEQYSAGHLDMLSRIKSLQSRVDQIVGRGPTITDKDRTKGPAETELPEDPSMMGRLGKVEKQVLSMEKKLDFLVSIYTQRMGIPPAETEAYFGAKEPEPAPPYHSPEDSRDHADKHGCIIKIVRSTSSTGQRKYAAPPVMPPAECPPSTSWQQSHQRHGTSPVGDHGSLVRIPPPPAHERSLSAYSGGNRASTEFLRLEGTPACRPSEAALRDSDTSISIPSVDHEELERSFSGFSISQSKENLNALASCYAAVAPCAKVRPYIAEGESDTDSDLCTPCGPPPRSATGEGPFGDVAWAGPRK
# KCNQ2 inh – blocks the rat KCNQ2 potassium channel; 310,000 tested, 1.1% active; B-score at 10 µM; O88943; CHO-K1 KCNQ2, FluxOR thallium flux, 20 min; stronger effect = lower value;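 active = fluorescence ratio B-score at most minus 3 library SDs, with starting brightness B-score within 2 library SDs, cut at about -5.5 in these data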
# Kir21 conf inh – confirmation of mouse Kir2.1 potassium channel inhibitors; shares compounds with KCNQ2 enhance; Kir2.1-expressing cells, FluxOR thallium flux fluorescence; stronger effect = lower value; Tl flux remaining, % of negative control (stronger effect = lower value), % at 10 µM; 2,300 tested, 41% active; AID 2032;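 active = Primary-screen hit whose thallium flux fell at least 3 control SD below untreated wells in both duplicates, with normal baseline fluorescence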;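 note: 0% = blank wells without stimulus and 100% = stimulated no-compound controls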
# HEK293 ctr – alters thallium flux in parental HEK293 cells, Kir2.1 counter-screen; FluxOR thallium flux fluorescence; 0% = unstimulated blank wells; FluxOR signal as % of negative control (100 = no effect), % at 10 µM; 2,300 tested, 19% active; shares compounds with KCNQ2 enhance;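 active = dye signal at least 3 control SD above or below untreated wells in both duplicates, raw fluorescence within 3, either direction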;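 note: percent is based on the flux ratio of peak minus minimum fluorescence over baseline F0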
# CHO-K1 ctr – alters thallium flux in parental CHO-K1 cells, KCNQ2 counter-screen | 1,200 tested, 43% active | FluxOR thallium flux fluorescence; zero = vehicle mean+3SD, 100% = vehicle-minus-blank window | activity increase over 3SD of controls, % at 10 µM | shares compounds with KCNQ2 enhance;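 active = signal rise of at least 3 SD above the untreated control mean, in both duplicate wells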;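 note: counter screen of KCNQ2 potentiator hits so any rise reflects channel-independent effects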
# KCNQ1 pot spec – tests whether KCNQ2 potentiators also act on human KCNQ1; shares compounds with KCNQ2 enhance; CHO KCNQ1 stable, FluxOR thallium flux fluorescence; beyond 3SD, as % of vehicle-control signal; activation over 3SD threshold, % at 10 µM; 1,200 tested, 28% active; AID 2283;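 active = fluorescence ratio rise of at least 3 SD of vehicle wells above their mean, in both replicate wells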;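 note: 0% = vehicle mean plus 3 SD and 100% = vehicle minus unstimulated blank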
# KCNQ2 pot confirm – rat KCNQ2 channel potentiator confirmation. 1,200 tested, 68% active. potentiation, less the hit threshold, % at 10 µM. CHO-KCNQ2 cells, FluxOR thallium flux fluorescence. shares compounds with KCNQ2 enhance;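 active = fluorescence ratio rising 3 SD or more over the vehicle control mean in both replicates, plus primary screen hit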;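 note: peak minus minimum thallium fluorescence divided by baseline after K/Tl stimulus; 0% = vehicle mean plus 3 SD and 100% = vehicle minus unstimulated blank difference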
# Kir2-1 sel – tests whether KCNQ2 potentiators also affect mouse Kir2.1; 1,200 tested, 2% active; AID 2345; HEK293 Kir2.1, FluxOR thallium flux fluorescence; shares compounds with KCNQ2 enhance; activity over 3SD threshold, % at 10 µM;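 active = fluorescence ratio rise of at least 3 SD above the vehicle-control mean, seen in both replicates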;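 note: 0% = vehicle mean plus 3 SD and 100% = vehicle minus no-stimulus blank window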
# KCNQ2 W236L MoA – potentiates the retigabine-insensitive rat KCNQ2 W236L mutant channel. shares compounds with KCNQ2 enhance. CHO KCNQ2-W236L, automated patch clamp current. current increase over 3SD of negative controls (%), stronger effect = higher value, % at 25 µM. 940 tested, 10% active;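 active = current increase at least 3 SD of the untreated controls above them in both duplicate recordings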
# * hit, by the source's call; i = inactive; · = no result shown.
SMILES,KCNQ2 enhance,KCNQ2 inh,Kir21 conf inh,HEK293 ctr,others
CCOc1ccc(OCCC(=O)OCC(=O)N2CCN(S(=O)(=O)c3ccc(Cl)cc3)CC2)cc1,1.7,i,·,·,
CCCCN(CC)C(=O)Cn1c(=O)sc2ccccc21,·,i,·,·,
CCOC(=O)C1CCN(S(=O)(=O)c2c[nH]c(=O)[nH]c2=O)CC1,·,i,·,·,
Cc1cc(NC(=O)c2cc(C3CC3)on2)no1,0.64,i,·,·,
Cc1ccnc(NCc2ccccc2O)c1,1.2,i,·,·,
Cc1ccccc1N1CCN(C2CCCN(C(=O)CCn3cnnn3)C2)CC1 (configuration not stated),1.2,i,·,·,
Cc1ccccc1C(=O)N(Cc1cccs1)C1CCS(=O)(=O)C1 (configuration not stated),·,i,·,·,
CCN(Cc1cc2cc(C)ccc2[nH]c1=O)C(=O)c1cccc([N+](=O)[O-])c1,2.2,i,·,·,
CC(=O)NC(Cc1ccccc1F)C(=O)NC1CCN(C(=O)NCc2ccccc2)CC1 (configuration not stated),0.91,i,·,·,
O=C(Cc1ccccc1)Nc1cccc(N2CCCC2)c1,6*,i,i,i,CHO-K1 ctr=-23;KCNQ1 pot spec=-7;KCNQ2 pot confirm=21*;Kir2-1 sel=-27;KCNQ2 W236L MoA=0.1%*
COc1cc(NS(=O)(=O)c2ccc3c(c2)oc(=O)n3C)cc(OC)c1OC,·,i,·,·,
COc1ccc(S(=O)(=O)n2ccc(-c3ccc4c(c3)CCC(C)(C)O4)n2)cc1,8.2*,i,i,i,CHO-K1 ctr=3.8*;KCNQ1 pot spec=-18;KCNQ2 pot confirm=-10;Kir2-1 sel=-29
O=S1(=O)N=C(N(Cc2cccs2)c2ccc(O)cc2)c2ccccc21,·,i,·,·,
COc1ccccc1Nc1nc(N)nc(CN2CC(C)CC(C)C2)n1 (configuration not stated),1.4,i,·,·,
CN(C)CCCN(C(=O)c1ccc(Br)s1)c1nc2cc3c(cc2s1)OCCO3,·,i,i,i,
CC[C@@H](C)C(N)c1cn([C@@H](CCC(=O)O)C(=O)N2CCNCC2)nn1 (some centres not stated),0.08,i,·,·,
CSc1cc(-c2ccncc2)nc(-c2ccc(Cl)cc2)c1,·,i,·,·,
CCc1ccc(CNC(=O)c2ccc3nc(C4CCCCC4)oc3c2)nc1,17*,i,·,·,CHO-K1 ctr=-11;KCNQ1 pot spec=17*;KCNQ2 pot confirm=9.2*;Kir2-1 sel=-45;KCNQ2 W236L MoA=i
CSCCC(NC(=O)c1ccccc1Br)C(=O)NCC(c1ccco1)N1CCCCC1 (configuration not stated),0.69,i,·,·,
CCN1CCC(CNCc2cn(-c3ccc(OC)cc3)nc2-c2ccccc2Cl)C1 (configuration not stated),·,i,·,·,
COc1ccc2ccccc2c1CNC(C)CCc1ccccc1 (configuration not stated),·,i,40%*,i,
CN(c1ccc(C(=O)N2CCN(Cc3ccccc3)CC2)cc1)S(=O)(=O)c1ccc(Cl)cc1,·,i,·,·,
C[C@@H](CN1C2=NC[C@H](Cc3ccc(O)cc3)N2C[C@H]1Cc1ccc(O)cc1)NC(=O)CCC1CCCCC1,·,i,·,·,
Cc1ccc(OCC(=O)Nc2ccc(NC(=O)c3ccccc3)c(C)c2)cc1,·,i,·,·,
CCN(CC)CCNC(=O)c1ccc(NC(=O)Nc2cccc3ccccc23)cc1,0.01,i,·,·,
SMILES,KCNQ2 enhance,KCNQ2 inh,Kir21 conf inh,HEK293 ctr,others
COc1cccc(C2C([N+](=O)[O-])=C(N)Oc3cc(C)oc(=O)c32)c1 (configuration not stated),·,i,·,·,
COc1cc(C(C2=C(O)CC(C)(C)CC2=O)C2C(=O)CC(C)(C)CC2=O)cc(OC)c1OC (configuration not stated),·,i,·,·,
CN1CCN(CC(O)COc2ccc(Cl)cc2)CC1 (configuration not stated),0.21,i,·,·,
COc1cc(CNCc2ccccn2)ccc1OCc1ccc(Cl)cc1Cl,·,i,26%*,i,
COC(=O)c1cccc(NC(=O)c2cc3sccc3n2C)c1,·,i,·,·,
CCC(CC)NC(=O)c1ccccc1Oc1ccccc1,·,i,55%*,i,
C=CCn1c(SCc2ccc(C#N)cc2)nnc1-c1cccc(Cl)c1,·,i,52%*,72%*,
CCN(CC(=O)Nc1ccc(NC(C)=O)cc1)C(=O)CCCc1nc2ccccc2c(=O)[nH]1,·,i,·,·,
CCOC(=O)C1(Cc2ccc(Cl)cc2)CCN(C(=O)c2sc(C)nc2C)CC1,·,i,·,·,
COc1ccc(C(=O)OC(COc2ccccc2)Cn2ccnc2)cc1 (configuration not stated),·,i,54%*,i,
O=C(CSc1nnc(CNC(=O)c2cccs2)o1)Nc1ccc(F)cc1F,0.59,i,·,·,
Cc1ccc(N=C(NO)c2cnccc2C(F)(F)F)c(C)c1,7.4*,i,i,i,CHO-K1 ctr=-2;KCNQ1 pot spec=-14;KCNQ2 pot confirm=-26;Kir2-1 sel=-39
COc1ccc(CC(=O)NCC(C)(C)N2CCOCC2)cc1,1.4,i,·,·,
CC(NC(=O)COc1ccc(/C=N/NC(=O)CO)cc1)c1ccccc1 (configuration not stated),·,i,·,·,
Cc1cccc(/C=N/NC(=O)Cc2ccc(Cl)cc2)c1O,7.2*,i,i,69%*,CHO-K1 ctr=-9;KCNQ1 pot spec=7.6*;KCNQ2 pot confirm=2.5*;Kir2-1 sel=-25;KCNQ2 W236L MoA=i
Cc1cccc(-n2ncc3c2CCCC3NC(=O)C2(C(N)=O)CC2)c1C (configuration not stated),0.59,i,·,·,
CCC(NC(=S)NCc1ccc(F)cc1)c1ccccc1 (configuration not stated),1.3,i,58%*,62%*,
N#Cc1c(OCC(=O)c2ccccc2)nc2c(c1-c1ccco1)CCc1ccccc1-2,20*,i,i,145%*,CHO-K1 ctr=2.2*;KCNQ1 pot spec=-3;KCNQ2 pot confirm=42*;Kir2-1 sel=-37;KCNQ2 W236L MoA=i
C/C(=N\NC(=O)c1c[nH]c2ccccc12)c1ccc(C)o1,0.24,i,·,·,
O=C(O)CN1C(=O)/C(=C2\C(=O)N(Cc3ccccc3Cl)c3ccccc32)SC1=S,6.2*,i,i,i,CHO-K1 ctr=-11;KCNQ1 pot spec=-11;KCNQ2 pot confirm=-21;Kir2-1 sel=-42
COCC1CCN(C(=O)c2cc(COc3ccc4c(c3)CCCC4)on2)C1 (configuration not stated),0.7,i,·,·,
COc1cc(NC(=O)CSc2ncnc3sc4c(c23)CCC(C)C4)c(C(=O)O)cc1OC (configuration not stated),19*,i,i,417%*,CHO-K1 ctr=-7;KCNQ1 pot spec=36*;KCNQ2 pot confirm=94*;Kir2-1 sel=-5;KCNQ2 W236L MoA=i
